Data published in PubChem BioAssay.

What was measured:
[1] = molecular target: Tumor necrosis factor receptor superfamily member 10B (Homo sapiens) (UniProt O14763); test: caspase-8 TRAIL sensitization, hit retest, confirmation, cell-based, NB7+caspase-8, with/without TRAIL, luminescence panel (AID 651596); settings: NB7 neuroblastoma + caspase-8, TRAIL sensitization, luminescence viability, with TRAIL, mean of runs, at 10 µM, stronger effect = higher value
[2] = as above; settings: NB7 neuroblastoma + caspase-8, without TRAIL, luminescence viability, without TRAIL, mean of runs, at 10 µM

Sequence of Tumor necrosis factor receptor superfamily member 10B (Homo sapiens) (O14763 whole entry, looked up): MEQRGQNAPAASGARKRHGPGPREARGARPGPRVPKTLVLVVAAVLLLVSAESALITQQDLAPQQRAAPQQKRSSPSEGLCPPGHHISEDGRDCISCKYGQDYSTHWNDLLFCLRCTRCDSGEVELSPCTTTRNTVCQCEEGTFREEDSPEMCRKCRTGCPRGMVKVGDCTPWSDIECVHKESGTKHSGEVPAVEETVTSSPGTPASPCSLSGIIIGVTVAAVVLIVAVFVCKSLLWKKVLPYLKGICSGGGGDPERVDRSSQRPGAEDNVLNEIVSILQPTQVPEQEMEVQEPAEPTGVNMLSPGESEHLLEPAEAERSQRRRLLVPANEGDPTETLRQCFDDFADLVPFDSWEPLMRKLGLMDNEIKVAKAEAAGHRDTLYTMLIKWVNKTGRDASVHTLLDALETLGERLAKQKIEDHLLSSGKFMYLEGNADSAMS

SMILES: Cc1cc(C(=O)CSc2nnc(N)s2)c(C)n1Cc1cccs1
- activity [1]: 72.5%
- activity [2]: 77.5%

SMILES: O=C(N/N=C\c1cccc(OC(=O)c2ccco2)c1)c1ccc2c(c1)OCO2
- activity [1]: 83%
- activity [2]: 74.1%

SMILES: Cc1cccnc1NC(=S)NC(=O)c1cccs1
- activity [1]: 73.2%
- activity [2]: 66.8%

SMILES: COCCOCCn1c(/C=C/c2ccccc2)nc2ccccc21
- activity [1]: 65.4%
- activity [2]: 77.1%

SMILES: NC(=O)c1c(NC(=O)c2cc3ccccc3o2)sc2c1CCC2
- activity [1]: 56%
- activity [2]: 42.8%

SMILES: Cc1cc(NC(=O)/C=C/c2ccccc2Cl)n(-c2nc3ccccc3[nH]2)n1
- activity [1]: 78.8%
- activity [2]: 82.4%

SMILES: CC(C)CC(NC(=O)c1ccc(Cl)cc1)C(=O)OCC(=O)c1ccc2c(c1)NC(=O)CO2 (centres undefined)
- activity [1]: 71.7%
- activity [2]: 97.4%

SMILES: O=C(NC(=S)Nc1nc2ccc(F)cc2s1)c1ccco1
- activity [1]: 85.3%
- activity [2]: 77.4%

SMILES: COc1cccc(-c2nnc(Nc3nc4c(F)cccc4s3)o2)c1
- activity [1]: 81.2%
- activity [2]: 84.2%

SMILES: Cc1cnc(NC(=O)COc2ccccc2Cl)s1
- activity [1]: 83%
- activity [2]: 82.7%

SMILES: O=C(Nc1ccc(F)cc1)c1nc(S(=O)(=O)Cc2ccccc2)ncc1Cl
- activity [1]: 57%
- activity [2]: 94.9%

SMILES: Cc1cccc(/C(N)=N/OC(=O)c2ccoc2C)c1
- activity [1]: 90.8%
- activity [2]: 91.8%

SMILES: COc1ccc(OC)c2sc(N(CCN(C)C)C(=O)/C=C/c3cccs3)nc12
- activity [1]: 95.2%
- activity [2]: 98.8%

SMILES: Cc1ccc(NC(=O)c2ccc(CSc3nnnn3C)cc2)cc1
- activity [1]: 44.9%
- activity [2]: 37.7%

SMILES: Cc1ccc(O)c(-c2cc(-c3ccc(F)cc3)no2)c1
- activity [1]: 71.2%
- activity [2]: 57.8%

SMILES: Cn1c(-c2ccccc2F)cc2onc(-c3ccccc3)c2c1=O
- activity [1]: 63%
- activity [2]: 65.1%

SMILES: Cc1cc(C(=O)Cn2nnc3ccccc3c2=O)c(C)n1Cc1cccs1
- activity [1]: 65.1%
- activity [2]: 58.3%

SMILES: C/C(=N\Nc1nncc2ccccc12)c1cccc(OC(F)F)c1
- activity [1]: 75.8%
- activity [2]: 72.8%

SMILES: c1ccc(CNc2nc(NCC3CC3)nc3cc(-c4ccccc4)sc23)cc1
- activity [1]: 15.9%
- activity [2]: 16.7%

SMILES: CSc1nnc(NC(=O)c2ccc3c(c2)OCO3)s1
- activity [1]: 76.5%
- activity [2]: 78.7%

SMILES: CCC(C)c1ccc2oc(-c3ccc(NC(=O)Cn4cnc5c(=O)n(C)c(=O)n(C)c54)cc3)nc2c1 (centres undefined)
- activity [1]: 85.3%
- activity [2]: 66.9%

SMILES: CCOc1ccc2nc(-c3ccccc3)[nH]c2c1
- activity [1]: 81.2%
- activity [2]: 76%

SMILES: COc1cccc2sc(N(CCCN(C)C)C(=O)c3ccc(S(=O)(=O)N4CCc5ccccc5C4)cc3)nc12
- activity [1]: 56.8%
- activity [2]: 79%

SMILES: C=CCn1c2ccccc2c(=O)c2cc(C#CC3(O)CCCCC3)ccc21
- activity [1]: 83.7%
- activity [2]: 79.7%

SMILES: Cc1ccc(C(=O)Nc2ncc3c(Cl)cccc3n2)cc1
- activity [1]: 91.5%
- activity [2]: 89%

SMILES: CCOc1ccc(C(=O)Nc2nnc(SCC(=O)NCC3CCCO3)s2)cc1 (centres undefined)
- activity [1]: 96.1%
- activity [2]: 96.3%

SMILES: O=C(c1cc(-c2ccc(Cl)cc2Cl)on1)N1CCOCC1
- activity [1]: 53.3%
- activity [2]: 60.3%

SMILES: CCc1ccc2nc(N(CCCN(C)C)C(=O)c3ccc(S(=O)(=O)N4CCc5ccccc5C4)cc3)sc2c1
- activity [1]: 68.4%
- activity [2]: 64%

SMILES: COc1ccc(/C=C/C(=O)c2c(O)cc(C)oc2=O)c(OC)c1
- activity [1]: 91.1%
- activity [2]: 92.5%

SMILES: CCN(CC)C(=O)c1nn(-c2ccccc2)c2c1C1CCC2(C)C1(C)C (centres undefined)
- activity [1]: 15.1%
- activity [2]: 8.65%

SMILES: CCOc1cc(CNCCc2ccc(S(N)(=O)=O)cc2)ccc1OCc1ccc(Cl)cc1
- activity [1]: 65.4%
- activity [2]: 84.1%

SMILES: Cc1cc(C)n(-c2nc(Nc3ccccc3C(F)(F)F)nc(-n3nc(C)cc3C)n2)n1
- activity [1]: 51.8%
- activity [2]: 71.9%

SMILES: Cc1ccc(C(=O)OCn2ncc(Cl)c(Cl)c2=O)cc1
- activity [1]: 100%
- activity [2]: 100%

SMILES: Cc1ccsc1C(=O)Nc1nc2ccccc2[nH]1
- activity [1]: 82%
- activity [2]: 85.7%

SMILES: C/C(=N\NC(=O)c1cccc(O)c1)c1cccc(NC(=O)c2ccc(F)cc2)c1
- activity [1]: 74.5%
- activity [2]: 77.4%

SMILES: Cc1nc(N)nc(N)c1-c1ccc([N+](=O)[O-])cc1
- activity [1]: 71.8%
- activity [2]: 81.2%

SMILES: CCOc1ccc(-c2cc(C(=O)N/N=C/c3cccnc3)c3ccccc3n2)cc1
- activity [1]: 74.2%
- activity [2]: 74.4%

SMILES: C/C(=N\Nc1nc2ccccc2[nH]1)c1ccccn1
- activity [1]: 51.5%
- activity [2]: 68.5%

SMILES: Cc1ccc2nc(-c3ccc(NC(=O)COC(=O)c4ccc([N+](=O)[O-])o4)cc3)sc2c1
- activity [1]: 70.1%
- activity [2]: 69.9%

SMILES: O=C(Nc1cccc(Oc2ccc(C(=O)O)c(C(=O)O)c2)c1)c1ccc(-c2ccccc2)cc1
- activity [1]: 60.4%
- activity [2]: 56%

SMILES: CCCc1cc(=O)[nH]c(SCC(=O)c2c(N)n(CC(C)C)c(=O)n(C)c2=O)n1
- activity [1]: 80.5%
- activity [2]: 83.7%

SMILES: Cc1cccc2sc(NNC(=O)c3cc(-c4cccs4)nc4ccccc34)nc12
- activity [1]: 25.2%
- activity [2]: 26.2%
